Results published in PubChem BioAssay AID652048 (National Center for Advancing Translational Sciences (NCATS), 2013).
In all, about 410,000 compounds went through this assay and about 2,400 (0.59%) were called active. The list comes from a sample in which actives are over-represented; it also holds similar structures and randomly drawn compounds. Values without a mark were called inactive. Cut-off read from the data, not from the text of the source: active = max activation above about 30%; inactive = the rest. Where a SMILES comes first, the peptide text is derived from it. Bridges are numbered along the chain shown (N, C = ends). [ ]: non-standard residue; d: D form. The star is where a group is joined. X1 = CC[C@H](C)CCCCC(=O)*; Dab = NCC[C@H](N)C(=O)O

molecular target: D(3) dopamine receptor (Homo sapiens) (UniProt P35462); assay: qHTS of D3 Dopamine Receptor Agonist: qHTS; conditions: D3R DiscoveRx beta-arrestin cells, luminescence, 90 min; hits give high values; note: 0% is about no effect
In short: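 Agonist-mode cell screen: cells plated at 1500/well and incubated overnight at 37 °C, then exposed to library compounds for 90 min at 37 °C. Detection reagent was added for 30–60 min at room temperature, and luminescence was read.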

D(3) dopamine receptor (Homo sapiens), sequence (P35462 whole entry, looked up): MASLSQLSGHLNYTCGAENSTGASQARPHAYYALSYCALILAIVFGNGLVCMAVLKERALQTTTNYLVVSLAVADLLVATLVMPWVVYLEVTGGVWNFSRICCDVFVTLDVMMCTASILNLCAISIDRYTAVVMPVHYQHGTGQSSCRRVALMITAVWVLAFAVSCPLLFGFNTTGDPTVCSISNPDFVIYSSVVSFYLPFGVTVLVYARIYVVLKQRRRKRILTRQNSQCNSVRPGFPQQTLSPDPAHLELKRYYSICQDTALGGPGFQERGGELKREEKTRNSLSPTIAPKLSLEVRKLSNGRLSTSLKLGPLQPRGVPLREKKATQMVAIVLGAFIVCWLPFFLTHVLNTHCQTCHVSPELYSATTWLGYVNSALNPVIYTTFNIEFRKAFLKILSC

SMILES	max activation
COc1ccc(NC(C)=O)cc1NC(=O)CN1CCN(C2c3ccccc3-c3ccccc32)CC1	46.6% (active)
CC(CCc1ccc(O)cc1)NCc1ccc(Cl)cc1Cl (stereo not drawn)	91.1% (active)
Cc1noc(C)c1C(=O)NC(C)c1ccc2c(c1)OCO2 (stereo not drawn)	17.7%
Cc1ccc(OCCSc2nc(-c3cccs3)nc3cc(=O)[nH]n23)cc1Cl	6.63%
C[C@H](NC(=O)c1nc[nH]c1C(=O)NCC(=O)OC(C)(C)C)c1ccccc1	-13.3%
O=C(CN1CCN(c2ccccn2)CC1)NCc1cccs1	-2.33%
CCOC(=O)c1cnc(SCc2nc(N)nc(Nc3ccc(OC)cc3)n2)nc1N	2.44%
Cc1ccc(C)c(N2CCN(C(=O)CCc3c(C)nc4c(c3C)c(=O)n(C)c(=O)n4C)CC2)c1	1.37%
Cc1ccccc1Nc1nc(N)nc(COC(=O)CCC(=O)c2ccc(F)cc2)n1	2.22%
CC[C@H](C)CCCCC(=O)N[C@@H](CCN)C(=O)N[C@H](C(=O)N[C@@H](CCN)C(=O)N[C@H]1CCNC(=O)[C@H]([C@@H](C)O)NC(=O)[C@H](CCN)NC(=O)[C@H](CCN)NC(=O)[C@H](CC(C)C)NC(=O)[C@@H](CC(C)C)NC(=O)[C@H](CCN)NC1=O)[C@@H](C)O (X1-[Dab]T[Dab][Dab][Dab][dL]L[Dab][Dab]T; lactam 4-C)	0.26%
COc1ccccc1N1CCN(c2ncnc3sc(C)c(-c4ccccc4)c23)CC1	50.8% (active)
COc1ccccc1CNS(=O)(=O)c1ccc2c(c1)NC(=O)CS2	5.98%
Cc1cccc2nc(CSc3nc4[nH]ncc4c(=O)n3-c3cccc(Cl)c3)cc(=O)n12	32.7% (active)
CCCn1c(NCc2ccc(N(CC)CC)cc2)nc2ccccc21	-7.25%
Cc1ccc(C(=O)OCC(=O)NC2CCCCCCC2)cc1C	1.29%
CCn1cc(C(=O)N(C)Cc2ccccc2)c(=O)c2cc(S(=O)(=O)N3CCCCCC3)ccc21	3.05%
Cc1noc(C)c1S(=O)(=O)N1CCCC(C(=O)Nc2nccs2)C1 (stereo not drawn)	2.46%
COc1ccccc1N1CCN(c2ccc(=O)n(CC(=O)NCc3ccc(OC(C)C)cc3)n2)CC1	-15.8%
COC(=O)c1ccccc1NC(=O)Cn1c(=O)n(-c2cccc(C(F)(F)F)c2)c(=O)c2c(C)c(C)sc21	-14.9%
CN(CC(=O)Nc1ccccc1F)S(=O)(=O)c1ccc2c(c1)c(=O)n(C)c(=O)n2C	47.6% (active)
O=C(CSc1nc(O)c(Cc2ccccc2)c(=O)[nH]1)Nc1nc2c(s1)CCCC2	3.59%
CO[C@H]1[C@@H](O)[C@H](N)[C@@H](O[C@H]2O[C@H]([C@H](C)N)CC[C@H]2N)[C@H](O)[C@@H]1N(C)C(=O)CN	4.34%
COc1ccc(NC(=O)CSc2nc3ncccc3[nH]2)c(OC)c1	-5.62%
